Compound activity: PubChem, National Center for Advancing Translational Sciences (NCATS)
HepG2 tox: qHTS for Inhibitors of TGF-b: Cytotox Counterscreen; AID 588856, 2011; Potency, µM (doses to about 46.1 µM), for inactives: at the highest dose activity change, negative = cytotoxicity, usual class: cytotoxic; 410,000 tested, 0.76% active; HepG2 CAGA-GFP viability, ATP luminescence, 18 h
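CellTiter-Glo luminescence gave cytotoxicity after 18 hours at 37 degrees C. The cells were HepG2 CAGA-GFP in 1% FBS DMEM, stimulated with 500 pg/mL TGF-beta after compound addition. %Activity was normalised to no-cell wells (complete cell-killing) and DMSO (no toxicity), and curves were fitted and classified.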
HT1080NT lethal: qHTS for induction of synthetic lethality in tumor cells producing 2HG: qHTS for the HT-1080-NT fibrosarcoma cell line. HT-1080-NT fibrosarcoma viability, CellTiter-Glo ATP luminescence, 48 h. Potency, µM (series often up to 46.1 µM), inactives show at the highest dose activity, negative = less viability, actives largely listed as cytotoxic. 360,000 tested, 1.6% active. AID 686970, 2013;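 further: NT is the 2HG producing partner of a matched IDH1 knockdown line; 0% = DMSO-treated cells and -100% = media-only wells without cells; nearly all actives have a fitted effect of over 55% in size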
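750 cells/well, RPMI + 5% FBS; 2 h settle, compound pin-transfer, 48 h at 37 degrees C. CellTiter-Glo 10 min RT, luminescence. Normalized to DMSO and media-only wells.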
TGFb SMAD3 inh: qHTS for Inhibitors of TGF-b; 410,000 tested, 1.2% active; HepG2 CAGA-GFP TGF-b/SMAD3 reporter, GFP fluorescence, 18 h; TGF-beta stimulated, 500 pg/mL final; Potency, µM (top dose mostly 46.1 µM), inactives show at the highest dose activity, negative = inhibition, most hits filed as inhibitors; further: on the % scale 0 is the no-effect control and ±100 the full control effect; nearly all actives have a fitted effect of over 65% in size
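Inhibition of TGF-beta-driven CAGA-GFP reporter expression in HEPG2 cells is measured by cellular GFP fluorescence after 18 h stimulation with 500 pg/mL recombinant TGF-beta in 1% FBS medium at 37 degrees C.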
HT1080 IDH1KD tx: qHTS for induction of synthetic lethality in tumor cells producing 2HG: qHTS for the HT-1080-IDH1KD cell line | 360,000 tested, 2% active | HT-1080 IDH1 knockdown viability, ATP luminescence, 48 h | Potency, µM (highest dose often 46.1 µM), for inactives: at the highest dose activity, negative = toxicity, actives largely listed as cytotoxic;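 further: 0% = DMSO wells and -100% = cell-free medium wells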
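Using the IDH1-knockdown HT-1080 line run in the same batch and compound series as the NT line, viability after 48 h at 37 °C was determined by CellTiter-Glo luminescence and expressed as % activity.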
TDP1 cell CPT: qHTS for Inhibitors of human tyrosyl-DNA phosphodiesterase 1 (TDP1): qHTS in cells in presence of CPT. 420,000 tested, 12% active. AID 686979, 2013. chicken DT40 Tdp1-/-;hTDP1 cells + 20 nM CPT, ATP luminescence, 48 h. Potency, µM (doses to about 46.2 µM), for the others: top-dose activity change, negative = growth inhibition, actives largely listed as inhibitors; further: on the % scale 0 is the no-effect control and ±100 the full control effect; nearly all actives have a fitted effect of over 55% in size
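Chicken DT40 Tdp1-/- cells complemented with human TDP1, 400 cells/well, exposed to compounds plus 20 nM camptothecin for at least 48 h at 37 C; viability read as ATP content by CellTiter-Glo luminescence.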
TDP1 cell noCPT: qHTS for Inhibitors of human tyrosyl-DNA phosphodiesterase 1 (TDP1): qHTS in cells in absence of CPT; Potency, µM (top dose mostly 46.2 µM), for inactives: at the highest dose activity change, negative = growth inhibition, most hits filed as inhibitors; 420,000 tested, 15% active; DT40 Tdp1-/- hTDP1 cells, no CPT, ATP luminescence, 48 h; further: on the % scale 0 is the no-effect control and ±100 the full control effect; nearly all actives have a fitted effect of over 55% in size
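No-CPT arm: Tdp1-/-;hTDP1 DT40 cells (400/well) plus compounds, incubated ≥48 hr at 37 °C. Readout CellTiter-Glo luminescence.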
Numbers without * were called inactive; ? = inconclusive; . = no result given; ! = not confirmed by another sample; [ ] = dose if it differs, or a comment. Compounds with a hit are over-represented: about 17% of the library has one in this group of screens. The call rests on the fitted dose curve; in most records, active means well fitted curve in the direction sought with a large enough effect; inconclusive means small, poorly fitted or top-dose-only effect, or another doubt; inactive means no such curve, though single readings can be large; an effect the other way counts as inactive or inconclusive. Potency means the concentration at half of the fitted maximal effect.

SMILES	HepG2 tox	HT1080NT lethal	TGFb SMAD3 inh	HT1080 IDH1KD tx	TDP1 cell CPT	TDP1 cell noCPT
CCCCN(C)C(=O)c1nc2ccccn2c1CN1CCN(c2ncccn2)CC1	-4.0%	0.3%	0.7%	-4.1%	-1.6%	-6.3%
O=C(Nc1ccc2c(c1)OCO2)c1cc(-c2ccncc2)nc2ccccc12	2.6%	18.4µM*	?	18.4µM*	?	14.6µM*
O=C(O)C1C2CC3C(OC(=O)C31)C2Cl (stereo not drawn)	3.9%	-5.8%	12.2%	15.8%	-7.2%	-7.6%
COc1ccc(/C=C/C(=O)c2cc3cccc(OC)c3oc2=O)cc1	-21.1%	-18.2%	18.1%	-0.3%	?	23.1µM*
O=C(Cn1cc[n+](CC(=O)c2ccc(Cl)cc2Cl)c1)c1ccc(Cl)cc1Cl	-138.7%	-15.1%	?	-7.9%	?	25.9µM*
CC(C)(C#N)NC(=O)C1CCCN1S(=O)(=O)c1ccc2ccccc2c1 (stereo not drawn)	3.2%	?	-13.2%	?	23.1µM*	?
O=C(CC(C(=O)O)c1ccc(Cl)cc1Cl)c1ccc(Cl)cc1 (stereo not drawn)	3.4%	0.3%	4.8%	8.0%	1.5%	12.6%
N#C/C(=C\c1cccn1-c1ccccc1)C(=O)NC1CCCCC1	5.5%	5.8%	10.1%	13.1%	?	?
CC(C)OC(=O)c1c(NC(=O)c2cccc(C(F)(F)F)c2)sc2c1CCCC2	4.8%	.	?	.	-2.9%	-23.7%
CCN1CCSc2ccc(C(=O)NCc3cc(Br)ccc3OC)cc21	-15.9%	-12.0%	3.9%	-13.5%	16.4µM*	?
CC1(C)O[C@H]2[C@@H](O1)[C@@H](C(=O)Nc1ccc(F)c(F)c1)O[C@@H]1OC(C)(C)O[C@@H]12	7.2%	.	-2.9%	.	-1.6%	-8.0%
O=C1NC[C@H](CCCCN2C[C@H](Cc3ccccc3)N(CCc3ccccc3)C(=O)C2=O)N(CCC2CCCCC2)C1=O	.	3.2%	.	6.4%	?	?
CC(C)(C)NC(=O)C(c1ccc(Cl)cc1)N(Cc1ccco1)C(=O)CCl (stereo not drawn)	-32.7%	-0.2%	-0.5%	2.5%	4.61µM*	2.91µM*
CCCn1cnc2scc(-c3ccc(C)c(C)c3)c2c1=O	4.6%	-0.6%	17.6%	-11.1%	?	20.6µM*
COc1ccccc1N1CCN(S(=O)(=O)CCNC(=O)CCc2ccccc2)CC1	-22.9%	-3.5%	?	3.4%	?	16.4µM*
C/C(=N/OCO/N=C(/C)c1ccc(F)cc1)c1ccc(F)cc1	-22.6%	-3.3%	10.6%	-0.8%	-11.9%	-20.3%
CCc1cc(C(=O)NC2CCCc3c2cnn3-c2cccc(C)c2C)n(C)n1 (stereo not drawn)	-19.8%	-5.5%	-16.6%	?	0.206µM*	0.164µM*
Cc1ccc(CSc2nc3ccc(NC(=O)COc4ccccc4F)cc3s2)cc1	-8.1%	.	-29.7%	.	-29.3%	-26.9%
O=C(N/N=C/c1ccc(-c2cccc(C(F)(F)F)c2)o1)c1cccc(F)c1	-25.2%	?	?	?	17.8µM*	14.1µM*
OC(c1cccc(Cl)c1)c1nc(-c2cnc3ccccc3c2)cs1 (stereo not drawn)	-35.2%	?	?	?	25.9µM*	13µM*
C/C(=N\NC(=S)NCCc1ccccc1)c1ccc(Cl)cc1	-31.0%	-4.2%	?	-18.5%	?	?
COc1ccc(N(C(=O)c2ccc(S(=O)(=O)N3CCCC3)cc2)C2C=CS(=O)(=O)C2)cc1 (stereo not drawn)	-14.8%	4.8%	10.8%	8.2%	-10.2%	-6.8%
Cc1nn(Cc2ccc(Cl)cc2)c(C)c1NC(=O)c1cc(-c2ccco2)on1	-47.0%	-29.6%	-12.7%	?	13µM*	23.1µM*
Cc1sc2nc(C3CC3)nc(N3CCN(S(=O)(=O)c4ccc(F)cc4)CC3)c2c1C	7.7%	5.1%	-20.6%	?	?	11.2µM*
C/C(=N/NC(=O)c1ccccn1)c1ccncc1	0.6%	6.2%	20.3%	10.2%	-5.6%	-5.3%
SMILES	HepG2 tox	HT1080NT lethal	TGFb SMAD3 inh	HT1080 IDH1KD tx	TDP1 cell CPT	TDP1 cell noCPT
COc1ccc(-c2nnn3c2nc(NCCc2ccc(OC)c(OC)c2)c2ccccc23)cc1	-27.5%	.	-13.2%	.	8.2µM*	9.2µM*
CCOC(=O)C1CCCN(C(=O)c2cc(C)oc2C)CC1 (stereo not drawn)	6.9%	23.6%	-1.0%	12.7%	-18.8%	-6.0%
COc1ccc(CNC(=O)C(=O)NCC(c2cccnc2)N2CCN(c3ccccc3F)CC2)cc1 (stereo not drawn)	-31.4%	.	?	.	11.6µM*	18.4µM*
Cc1ccc(C(=O)N2CCN(Cc3nc4sc5c(c4c(=O)[nH]3)CCCC5)CC2)cc1	-38.4%	7.1%	?	12.2%	29.1µM*	20.6µM*
Cc1cccc(NC(=O)Cc2csc(COc3cccc(C)c3)n2)c1	-37.5%	.	-24.2%	.	-21.9%	-20.9%
CCc1nn2c(=O)cc(COC(=O)c3cccc(NC(=O)COc4ccccc4F)c3)nc2s1	-15.7%	.	-13.1%	.	18.4µM*	?
C#Cc1ccc([C@@H]2C=C(C(=O)N3CCN(Cc4ccc5c(c4)OCO5)CC3)O[C@H](OCCCCO)C2)cc1	-13.6%	7.3%	-5.9%	-4.6%	?	?
Cc1ccc(NC(=O)c2ccncc2)cc1[N+](=O)[O-]	1.5%	3.3%	-3.8%	16.8%	-4.2%	-28.5%
Cc1ccc(C)c(N2CCN(C(=O)CCc3c(C)nn(-c4ccc(N5CCCC5)nn4)c3C)CC2)c1	-36.2%	.	12.6µM*	.	?	?
COc1ccc(NC(=O)c2cc3ccccc3o2)cc1S(=O)(=O)N1CCCCC1	-33.7%	-5.6%	?	-20.4%	?	?
COc1cc(C(=O)O)ccc1OCc1c(C)noc1C	-1.6%	11.0%	6.5%	16.0%	7.6%	-2.0%
Cc1ccccc1-c1cccc(CN2CCc3nnc(C(C)NC(=O)c4cccnc4)n3CC2)c1 (stereo not drawn)	.	.	.	.	-5.1%	-5.0%
